Results filed as inconclusive are left out. The source made the active and inactive calls. The calls were made as follows: active = hit-call score of the fitted dose curve at least 0.9, where 1 is the maximum; inconclusive = response in the unintended direction; inactive = score below 0.9.

In assay [1] the target is human Acetylcholinesterase (AChE), ACHE (gene 43) (UniProt P22303). In words: NVS_ENZ_hAChE: NovaScreen (NVS) Enzymatic Assay for human Acetylcholinesterase (AChE) (AID 2283129). The procedure, abridged:
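Cell-free colorimetric enzyme-activity assay; compounds read 0.33 hour after dosing, loss of signal vs DMSO baseline. Primary screen in duplicate at 25 uM single concentration, with active compounds retested in concentration series.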

Assay [2] addresses human Caspase 2 (CASP2), CASP2 (gene 835) (UniProt P42575). In words: NVS_ENZ_hCASP2: NovaScreen (NVS) Enzymatic Assay for human Caspase 2 (CASP2) (AID 2283135). The gist of the method:
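E. coli-expressed enzyme in a cell-free protease assay, fluorescence read 1 h after dosing. Compounds at 25 uM in duplicate, with concentration-response up to 50 uM for hits; loss of signal against DMSO baseline.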

Assay [3] concerns the target rat Monoamine Oxidase, MAO-B, Central (MAOBC), Maob (gene 25750) (UniProt P19643). In words: NVS_ENZ_rMAOBC: NovaScreen (NVS) Enzymatic Assay for rat Monoamine Oxidase, MAO-B, Central (MAOBC) (AID 2283238). The procedure, abridged:
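Compounds were first tested in duplicate at 25 uM against MAO-B from rat brain tissue; those passing the inhibition threshold were retested in concentration series up to 50 uM. Radiodetection by scintillation counting at 1.17 h, analysed against DMSO baseline.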

Assay [4] deals with human Matrix Metalloproteinase-1 (MMP1), MMP1 (gene 4312) (UniProt P03956). Description: NVS_ENZ_hMMP1: NovaScreen (NVS) Enzymatic Assay for human Matrix Metalloproteinase-1 (MMP1) (AID 2283181). The gist of the method:
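Human MMP1 enzyme activity measured by fluorescence 1 h after dosing, cell-free, with a specific substrate. Screened in duplicate at 25 uM; hits (e.g. 30% inhibition) run in concentration-response up to 50 uM; loss of signal versus DMSO.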

For assay [5], the system named is rat Monoamine Oxidase, MAO-A, Peripheral (MAOAP), gene 29253. In words: NVS_ENZ_rMAOAP: NovaScreen (NVS) Enzymatic Assay for rat Monoamine Oxidase, MAO-A, Peripheral (MAOAP) (AID 2283237). The gist of the method: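 Rat liver mitochondrial membranes served as the MAO-A source, with enzyme activity measured by radiometric scintillation counting 1.17 hours after dosing. Loss of signal was fitted against DMSO; primary screen used 25 uM in duplicate, follow-up used concentration series.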

The target in assay [6] is rat Oxytocin Receptor (OXT), Oxtr (gene 25342) (UniProt P70536). In words: NVS_GPCR_rOXT: NovaScreen (NVS) G Protein-Coupled Receptor Assay for rat Oxytocin Receptor (OXT) (AID 2283330). The procedure, abridged:
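Radioligand displacement on rat uterine membranes, 1 h incubation, filter-based scintillation counting. Chemicals were screened in duplicate at 25 uM, and those passing threshold were retested in concentration-response up to 50 uM. Loss of binding was fitted versus DMSO.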

Assay [7] deals with human AMP-activated Protein Kinase, alpha 1 (AMPKa1), PRKAA1 (gene 5562) (UniProt Q13131). Description: NVS_ENZ_hAMPKa1: NovaScreen (NVS) Enzymatic Assay for human AMP-activated Protein Kinase, alpha 1 (AMPKa1) (AID 2283130). The procedure, abridged: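 Recombinant human AMPKα1 activity was measured cell-free by fluorescent substrate conversion with electrophoretic mobility-shift separation, 1 h after dosing. Duplicate single-point screening was at 25 uM; actives (≥30% inhibition) were retested in concentration-response up to 50 uM.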

In assay [8] the target is Protein deacetylase HDAC6 (Homo sapiens) (UniProt Q9UBN7). Description: NVS_ENZ_hHDAC6: NovaScreen (NVS) Enzymatic Assay for human Histone Deacetylase 6 (HDAC6) (AID 2283164). The gist of the method: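 Recombinant human HDAC6 with fluorescent substrate, 1 h; product separated from substrate by electrophoretic mobility shift. Primary screen in duplicate at 25 uM; actives retested singly in concentration-response up to 50 uM, fitted relative to DMSO.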

Assay [9] concerns the target Norway rat Vesicular Monoamine Transporter (VMAT2), neurotransmitter transporter, Slc18a2 (gene 25549) (UniProt Q01827). In words: NVS_TR_rVMAT2: NovaScreen (NVS) Transporter Assay for Norway rat Vesicular Monoamine Transporter (VMAT2), neurotransmitter transporter (AID 2283376).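 Also: actives lower the bound radioligand signal below the DMSO level.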 The procedure, abridged: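 Tissue: rat forebrain extract. Format: competitive radioligand binding, cell-free. Timepoint: 1 h. Readout: filter radiodetection/scintillation. Screen: 25 uM in duplicate, then concentration series for actives. Baseline: DMSO.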

Assay [10] concerns the target human p21 Activated Kinase 4 (PAK4), PAK4 (gene 10298) (UniProt O96013). In words: NVS_ENZ_hPAK4: NovaScreen (NVS) Enzymatic Assay for human p21 Activated Kinase 4 (PAK4) (AID 2283189). The procedure, abridged: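 Cell-free recombinant human PAK4 activity assay; fluorescent substrate and product separated by electrophoretic mobility shift, read 1 h after dosing. Initially tested in duplicate at 25 uM, relative to DMSO baseline.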

The target of assay [11] is rat Monoamine Oxidase, MAO-B, Peripheral (MAOBP), Maob (gene 25750) (UniProt P19643). In words: NVS_ENZ_rMAOBP: NovaScreen (NVS) Enzymatic Assay for rat Monoamine Oxidase, MAO-B, Peripheral (MAOBP) (AID 2283242).
Assay [12] deals with human Caspase 10 (CASP10), CASP10 (gene 843) (UniProt Q92851). In words: NVS_ENZ_hCASP10: NovaScreen (NVS) Enzymatic Assay for human Caspase 10 (CASP10) (AID 2283133). The procedure, abridged: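 Recombinant human caspase-10 from E. coli, cell-free fluorogenic substrate assay read 1 h after dosing. Primary duplicate screen at 25 uM; hits (e.g. ≥30% inhibition) run singly in concentration-response up to 50 uM, normalised to DMSO.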

For assay [13], the target named is human Mitogen-Activated Protein Kinase 1 (MAPK 1), MAPK1 (gene 5594) (UniProt P28482). In words: NVS_ENZ_hMAPK1: NovaScreen (NVS) Enzymatic Assay for human Mitogen-Activated Protein Kinase 1 (MAPK 1) (AID 2283175). The gist of the method:
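Cell-free recombinant human MAPK1 enzymatic assay, fluorescence/electrophoretic mobility shift read at 1 h; loss of signal vs DMSO. Primary screen in duplicate at 25 uM; actives (e.g. ≥30% inhibition) run as concentration-response up to 50 uM.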

For assay [14], the target named is human Tyrosine Protein Kinase Receptor Tie-2 (Tie2), TEK (gene 7010) (UniProt Q02763). Description: NVS_ENZ_hTie2: NovaScreen (NVS) Enzymatic Assay for human Tyrosine Protein Kinase Receptor Tie-2 (Tie2) (AID 2283225). The procedure, abridged:
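Recombinant human Tie2 kinase activity was read cell-free by fluorescence with electrophoretic mobility shift, 1 hour after dosing. The screen used 25 uM in duplicate, then concentration-response up to 50 uM. Signal loss was scored against DMSO.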

In assay [15] the target is rat Gamma-Aminobutyric Acid Type A Receptor BDZ, alpha 6 site (GABARa6), Gabra6 (gene 29708) (UniProt P30191). In words: NVS_LGIC_rGABARa6: NovaScreen (NVS) Ligand-Gated Ion Channel Assay for rat Gamma-Aminobutyric Acid Type A Receptor BDZ, alpha 6 site (GABARa6) (AID 2283339). The procedure, abridged: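 Rat cerebellar membranes; radioligand binding, filtration and scintillation counting, read 1 h after dosing. Single-concentration duplicate screen at 25 uM, then concentration-response up to 50 uM for actives; loss of signal fitted versus DMSO baseline.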

For assay [16], the system named is rat Monoamine Oxidase, MAO-A, Central (MAOAC), gene 29253. Description: NVS_ENZ_rMAOAC: NovaScreen (NVS) Enzymatic Assay for rat Monoamine Oxidase, MAO-A, Central (MAOAC) (AID 2283243).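 Also: potency refers to inhibition seen as signal drop below DMSO baseline.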 The procedure, abridged:
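Steps: rat brain protein extract dosed with test chemical (25 uM, duplicate, primary); incubated 1.5 h; radiolabelled product separated from substrate and counted. Signal loss versus DMSO scored as inhibition.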

Assay [17] concerns the target human Aurora Kinase A - serine/threonine-protein Kinase 6 (AurA), AURKA (gene 6790) (UniProt O14965). In words: NVS_ENZ_hAurA: NovaScreen (NVS) Enzymatic Assay for human Aurora Kinase A - serine/threonine-protein Kinase 6 (AurA) (AID 2283142). The procedure, abridged: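 Cell-free enzymatic assay with human Aurora A, 1 hour after dosing. Fluorescent substrate turnover detected after electrophoretic mobility shift separation of substrate and product. Screened at 25 uM, actives retested in concentration-response up to 50 uM.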

Assay [18] has as its target human Fibroblast Growth Factor Receptor 1 (FGFR1), FGFR1 (gene 2260) (UniProt P11362). In words: NVS_ENZ_hFGFR1: NovaScreen (NVS) Enzymatic Assay for human Fibroblast Growth Factor Receptor 1 (FGFR1) (AID 2283159).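 Also: hits lower the signal so potencies describe inhibitors of the kinase.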 The procedure, abridged:
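Cell-free recombinant kinase with fluorescent substrate, product separated by electrophoretic mobility shift; read 1 hour after dosing, loss of signal relative to DMSO. Initial screen in duplicate at 25 uM, actives followed in concentration series.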

Chain of rat Monoamine Oxidase, MAO-B, Central (MAOBC), Maob (gene 25750) (P19643 whole entry, looked up): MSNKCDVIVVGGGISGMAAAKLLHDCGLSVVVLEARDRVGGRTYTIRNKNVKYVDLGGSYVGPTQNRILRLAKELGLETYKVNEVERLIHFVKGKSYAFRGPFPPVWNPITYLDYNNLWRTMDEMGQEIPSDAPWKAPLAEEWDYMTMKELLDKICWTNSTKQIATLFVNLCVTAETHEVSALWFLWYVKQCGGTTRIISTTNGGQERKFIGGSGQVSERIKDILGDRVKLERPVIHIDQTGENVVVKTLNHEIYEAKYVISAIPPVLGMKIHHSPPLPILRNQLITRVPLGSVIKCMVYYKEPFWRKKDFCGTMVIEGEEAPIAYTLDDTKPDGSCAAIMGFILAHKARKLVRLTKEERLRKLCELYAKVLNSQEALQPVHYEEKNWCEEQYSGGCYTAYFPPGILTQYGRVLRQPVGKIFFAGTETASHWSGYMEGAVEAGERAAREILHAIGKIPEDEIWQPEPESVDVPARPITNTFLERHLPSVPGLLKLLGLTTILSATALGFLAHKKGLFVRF
Chain of human Acetylcholinesterase (AChE), ACHE (gene 43) (P22303 whole entry, looked up): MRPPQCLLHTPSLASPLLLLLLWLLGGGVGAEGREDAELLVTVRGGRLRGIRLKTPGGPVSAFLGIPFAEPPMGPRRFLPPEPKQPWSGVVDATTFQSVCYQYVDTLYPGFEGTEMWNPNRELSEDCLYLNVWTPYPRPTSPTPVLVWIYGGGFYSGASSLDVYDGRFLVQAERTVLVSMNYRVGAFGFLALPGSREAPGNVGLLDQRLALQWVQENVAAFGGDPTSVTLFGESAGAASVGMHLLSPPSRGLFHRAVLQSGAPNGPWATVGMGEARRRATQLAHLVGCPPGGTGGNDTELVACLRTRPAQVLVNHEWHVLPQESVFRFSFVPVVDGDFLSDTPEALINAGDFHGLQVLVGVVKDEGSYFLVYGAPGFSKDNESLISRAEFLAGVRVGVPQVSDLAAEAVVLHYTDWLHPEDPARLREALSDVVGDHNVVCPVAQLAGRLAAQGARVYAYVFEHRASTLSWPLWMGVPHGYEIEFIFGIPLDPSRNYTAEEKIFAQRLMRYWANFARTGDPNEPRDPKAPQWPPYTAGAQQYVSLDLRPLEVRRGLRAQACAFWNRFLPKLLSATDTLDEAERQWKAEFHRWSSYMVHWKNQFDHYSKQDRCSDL
Chain of Norway rat Vesicular Monoamine Transporter (VMAT2), neurotransmitter transporter, Slc18a2 (gene 25549) (Q01827 whole entry, looked up): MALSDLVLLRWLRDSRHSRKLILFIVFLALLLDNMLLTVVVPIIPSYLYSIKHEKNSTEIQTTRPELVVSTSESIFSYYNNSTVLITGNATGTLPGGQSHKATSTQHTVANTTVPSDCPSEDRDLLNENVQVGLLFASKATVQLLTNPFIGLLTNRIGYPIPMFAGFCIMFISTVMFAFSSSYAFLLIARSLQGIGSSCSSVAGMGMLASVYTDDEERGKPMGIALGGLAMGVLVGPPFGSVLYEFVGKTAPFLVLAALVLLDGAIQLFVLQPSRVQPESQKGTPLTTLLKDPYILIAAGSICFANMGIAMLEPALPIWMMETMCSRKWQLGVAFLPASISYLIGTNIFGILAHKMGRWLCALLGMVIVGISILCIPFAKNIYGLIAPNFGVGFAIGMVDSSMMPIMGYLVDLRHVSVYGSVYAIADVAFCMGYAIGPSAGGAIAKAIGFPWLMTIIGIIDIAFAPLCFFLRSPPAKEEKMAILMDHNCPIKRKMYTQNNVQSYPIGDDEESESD
Chain of human AMP-activated Protein Kinase, alpha 1 (AMPKa1), PRKAA1 (gene 5562) (Q13131 whole entry, looked up): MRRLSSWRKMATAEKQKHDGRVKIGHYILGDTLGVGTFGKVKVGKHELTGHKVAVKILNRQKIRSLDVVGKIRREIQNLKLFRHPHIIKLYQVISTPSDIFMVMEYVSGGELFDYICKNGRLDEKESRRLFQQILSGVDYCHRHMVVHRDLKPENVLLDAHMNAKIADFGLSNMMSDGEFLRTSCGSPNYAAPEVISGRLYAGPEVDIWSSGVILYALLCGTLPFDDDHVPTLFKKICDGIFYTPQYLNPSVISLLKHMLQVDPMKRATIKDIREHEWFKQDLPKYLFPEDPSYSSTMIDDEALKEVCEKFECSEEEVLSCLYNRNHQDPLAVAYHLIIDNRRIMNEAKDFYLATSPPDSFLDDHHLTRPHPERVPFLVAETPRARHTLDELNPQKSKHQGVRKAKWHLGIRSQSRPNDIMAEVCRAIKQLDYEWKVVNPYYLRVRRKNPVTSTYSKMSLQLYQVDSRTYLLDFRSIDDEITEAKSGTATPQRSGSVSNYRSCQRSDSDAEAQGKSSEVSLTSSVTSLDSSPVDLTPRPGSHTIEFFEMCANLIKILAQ
Chain of human Caspase 10 (CASP10), CASP10 (gene 843) (Q92851 whole entry, looked up): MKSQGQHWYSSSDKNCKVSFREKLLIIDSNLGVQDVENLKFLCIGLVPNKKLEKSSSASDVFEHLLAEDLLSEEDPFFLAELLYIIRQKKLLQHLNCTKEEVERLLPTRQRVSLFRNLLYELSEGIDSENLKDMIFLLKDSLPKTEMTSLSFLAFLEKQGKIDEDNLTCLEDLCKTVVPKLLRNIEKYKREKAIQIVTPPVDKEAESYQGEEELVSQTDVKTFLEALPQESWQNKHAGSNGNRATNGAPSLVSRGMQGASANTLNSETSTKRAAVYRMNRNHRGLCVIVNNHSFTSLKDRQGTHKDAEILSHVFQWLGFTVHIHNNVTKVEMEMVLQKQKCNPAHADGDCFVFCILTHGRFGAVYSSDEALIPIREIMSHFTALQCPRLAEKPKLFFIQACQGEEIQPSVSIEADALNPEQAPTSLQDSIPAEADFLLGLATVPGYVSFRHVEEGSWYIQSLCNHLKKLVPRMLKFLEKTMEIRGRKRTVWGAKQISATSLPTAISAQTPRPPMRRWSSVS
Chain of human Matrix Metalloproteinase-1 (MMP1), MMP1 (gene 4312) (P03956 whole entry, looked up): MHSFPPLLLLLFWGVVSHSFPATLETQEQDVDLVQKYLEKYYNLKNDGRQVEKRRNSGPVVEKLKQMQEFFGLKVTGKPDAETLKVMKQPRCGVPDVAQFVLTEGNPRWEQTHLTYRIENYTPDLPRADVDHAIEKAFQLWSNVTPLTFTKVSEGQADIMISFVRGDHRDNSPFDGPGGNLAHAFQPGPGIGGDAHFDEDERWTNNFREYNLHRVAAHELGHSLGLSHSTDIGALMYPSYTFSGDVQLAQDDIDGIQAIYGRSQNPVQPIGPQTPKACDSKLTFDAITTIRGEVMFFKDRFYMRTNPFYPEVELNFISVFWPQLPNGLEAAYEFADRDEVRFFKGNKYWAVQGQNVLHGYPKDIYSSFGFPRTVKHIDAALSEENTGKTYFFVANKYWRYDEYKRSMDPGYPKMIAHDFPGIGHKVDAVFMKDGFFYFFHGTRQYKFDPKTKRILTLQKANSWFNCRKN
Chain of human Caspase 2 (CASP2), CASP2 (gene 835) (P42575 whole entry, looked up): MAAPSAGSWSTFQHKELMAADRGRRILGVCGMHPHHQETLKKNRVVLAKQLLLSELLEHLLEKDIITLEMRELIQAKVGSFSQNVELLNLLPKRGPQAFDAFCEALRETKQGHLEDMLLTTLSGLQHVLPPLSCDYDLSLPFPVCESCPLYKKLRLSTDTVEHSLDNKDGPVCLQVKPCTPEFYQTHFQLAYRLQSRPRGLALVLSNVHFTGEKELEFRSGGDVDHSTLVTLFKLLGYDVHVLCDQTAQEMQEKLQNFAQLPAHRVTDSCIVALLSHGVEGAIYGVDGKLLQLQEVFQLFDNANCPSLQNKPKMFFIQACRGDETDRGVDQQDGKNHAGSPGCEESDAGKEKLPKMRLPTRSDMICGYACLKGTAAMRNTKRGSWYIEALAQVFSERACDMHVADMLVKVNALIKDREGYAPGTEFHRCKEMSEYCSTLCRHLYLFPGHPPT
Chain of human p21 Activated Kinase 4 (PAK4), PAK4 (gene 10298) (O96013 whole entry, looked up): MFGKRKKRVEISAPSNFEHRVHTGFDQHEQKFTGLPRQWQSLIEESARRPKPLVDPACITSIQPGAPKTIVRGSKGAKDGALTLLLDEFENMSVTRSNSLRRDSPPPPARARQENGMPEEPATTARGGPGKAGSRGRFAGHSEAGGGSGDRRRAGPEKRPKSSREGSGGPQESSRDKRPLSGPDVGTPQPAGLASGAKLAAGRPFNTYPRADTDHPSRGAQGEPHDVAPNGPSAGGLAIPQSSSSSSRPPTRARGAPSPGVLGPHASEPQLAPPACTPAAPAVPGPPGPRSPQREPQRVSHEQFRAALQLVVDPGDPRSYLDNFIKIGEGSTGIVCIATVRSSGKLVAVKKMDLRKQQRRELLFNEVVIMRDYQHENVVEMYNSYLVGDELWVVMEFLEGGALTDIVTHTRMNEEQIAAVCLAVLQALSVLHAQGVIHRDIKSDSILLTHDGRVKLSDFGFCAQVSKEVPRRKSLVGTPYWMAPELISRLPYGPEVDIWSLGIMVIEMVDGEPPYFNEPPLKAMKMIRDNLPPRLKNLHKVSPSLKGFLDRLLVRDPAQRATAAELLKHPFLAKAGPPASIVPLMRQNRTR
Chain of rat Monoamine Oxidase, MAO-B, Peripheral (MAOBP), Maob (gene 25750) (P19643 whole entry, looked up): as the sequence (P19643 whole entry, looked up) above
Chain of human Aurora Kinase A - serine/threonine-protein Kinase 6 (AurA), AURKA (gene 6790) (O14965 whole entry, looked up): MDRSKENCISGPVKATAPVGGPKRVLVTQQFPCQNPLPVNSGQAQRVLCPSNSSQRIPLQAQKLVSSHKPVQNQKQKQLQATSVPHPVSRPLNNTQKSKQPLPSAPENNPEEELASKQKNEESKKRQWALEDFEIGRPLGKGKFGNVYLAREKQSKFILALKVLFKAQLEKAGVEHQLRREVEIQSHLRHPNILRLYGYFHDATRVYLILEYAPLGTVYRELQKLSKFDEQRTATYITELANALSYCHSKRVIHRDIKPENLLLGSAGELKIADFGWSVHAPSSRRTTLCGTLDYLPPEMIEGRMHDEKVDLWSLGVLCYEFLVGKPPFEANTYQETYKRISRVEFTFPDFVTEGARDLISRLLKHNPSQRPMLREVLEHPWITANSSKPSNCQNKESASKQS

On to `CCCCCCOC(=O)CC(CC(=O)OCCCCCC)(OC(=O)CCC)C(=O)OCCCCCC`, for which the compound was called inactive in [1] and in [2].

As for `CCOC(=O)c1ccc(C2CCC(NC[C@H](O)COc3ccc(O)c(NS(C)(=O)=O)c3)CC2)cc1` (stereo not given in full), the AC50 in assay [1] was 23.4 µM (active); in [3], 10.2 µM (active).

For `COc1ccc2cc(S(=O)(=O)N[C@H](CC(=O)N[C@H](Cc3ccc(CN4[C@H](C)CCC[C@@H]4C)cc3)C(=O)N(C)C(C)C)c3ccc4c(c3)OCO4)ccc2c1`, the compound was called inactive in assay [1], in assay [2], in assay [4] and in [6]. Also, the AC50 in [5] is 36 µM (active).

As to `O=C1c2ccccc2C(=O)N1CCc1noc(-c2ccc(CN3CCCCCC3)s2)n1`, the AC50 was 13.8 µM (active) in [1], 12.5 µM (active) in assay [3] and 2.87 µM (active) in assay [9]. Further, the compound was classed as inactive in assay [7] and in [8].

With `CCOC(=O)CCC(=O)OCC`, the result in [1] and in assay [10] was inactive. Moreover, in assay [11], the AC50 was 34.7 µM (active).

`C[Si]1(C)O[Si](C)(C)O[Si](C)(C)O[Si](C)(C)O1`: the result in [7], in assay [12], in assay [13], in assay [14], in assay [15] and in assay [9] was inactive.

In the case of `Nc1ccc2c(c1)C(=O)c1ccccc1C2=O`, the outcome in [1], in [3] and in assay [9] was inactive. Also, the AC50 is 6.14 µM (active) in assay [5] and 3.68 µM (active) in [16].

`O=c1[nH]c2ccc(S(=O)CCN3CCC(Cc4ccc(F)cc4)CC3)cc2o1` (stereo not given): the concentration at half-maximal activity (AC50) in assay [1] was 3.71 µM (active). The compound was called inactive in assay [4].

Regarding `CN1C(=O)N(c2ccccc2Br)Cc2cnc(Nc3ccc4c(c3)OCC(CO)O4)nc21` (stereo not given), the call in assay [7] and in [12] was inactive. For the same compound, the figures for the AC50 in [17], in [18] and in [10] were 5.65 µM (active), 0.0059 µM (active) and 8.54 µM (active), respectively.

What is called AC50 is the concentration giving half of the maximal activity seen.

For the origin of these results see PubChem BioAssay (EPA / NIEHS).
